# For part of these data: Results with a measured potency or affinity are listed apart.
# How the values were obtained:
# Staphylococcus aureus = assay: Antibacterial activity against Staphylococcus aureus MRSA ATCC 43300 (CO-ADD:GP_020); MIC in CAMBH media using NBS plates, by Resazurin F(560/590); type: functional; details: Concentration 20 uM, ASSAY_TEST Inhibition of Bacterial Growth, detection method Resazurin, Fluorescence (ex560/em590), MEDIA CAMHB, plate type 384well, CORNING #3640, time 18 hr
# Acinetobacter baumannii = assay: Antibacterial activity against Acinetobacter baumannii ATCC 19606 (CO-ADD:GN_034); MIC in CAMBH media using NBS plates, by Resazurin F(560/590); type: functional; details: Concentration 20 uM, ASSAY_TEST Inhibition of Bacterial Growth, detection method Resazurin, Fluorescence (ex560/em590), MEDIA CAMHB, plate type 384well, CORNING #3640, time 18 hr
# Escherichia coli = assay: Antibacterial activity against Escherichia coli ATCC 25922 (CO-ADD:GN_001); MIC in CAMBH media using NBS plates, by Resazurin F(560/590); type: functional; details: Concentration 20 uM, ASSAY_TEST Inhibition of Bacterial Growth, detection method Resazurin, Fluorescence (ex560/em590), MEDIA CAMHB, plate type 384well, CORNING #3640, time 18 hr
# Klebsiella pneumoniae = details: Concentration 20 uM; ASSAY_TEST Inhibition of Bacterial Growth; detection method Absorption (OD600); MEDIA CAMHB; plate type 384well; NBS; CORNING #3640; time 18 hr
# Candida albicans = details: 20 µM
# Cryptococcus neoformans = details: Concentration 20 uM; ASSAY_TEST Inhibition of Fungal Growth; detection method Resazurin; Absorption (OD600-OD570); plate type 384well; NBS; CORNING #3640
Structure (SMILES),Inhibition (Staphylococcus aureus) [%],Inhibition (Acinetobacter baumannii) [%],Inhibition (Escherichia coli) [%],Inhibition (Klebsiella pneumoniae) [%],Inhibition (Candida albicans) [%],Inhibition (Cryptococcus neoformans) [%]
Nc1ccc(Br)cc1Br,10.2,5.55,2.13,7.43,6.15,-7
NCc1c(O)ccc2ccccc12,7.19,-7.97,-11.88,11.42,3.27,15.16
O=NC1=C(c2cccc([N+](=O)[O-])c2)Nc2ccccc2S1,0.76,0.77,-6.48,32.11,13.1,-8.32
Nc1ccc(C(=O)Nc2cccc(N)c2)cc1,4.61,-10.29,5.56,4.23,0.06,-9.54
COC(=O)CC1(C(=O)OC)Nc2cc(Cl)c(Cl)cc2S(=O)(=O)N1O (stereo not given),8.27,11.98,7.08,10.44,3.58,3.59
O=CN/C=C\c1cc(O)ccc1O,-18.33,-7.5,-8.61,6.52,4.27,7.81
C(=N\n1cnnc1)/c1ccc2c(c1)CCC2,10.16,-8.61,2.79,9.91,12.8,-5.02
NC(=O)c1ccccc1OCC(=O)Nc1ccc(Cl)c(Cl)c1,5.21,-16.17,19.19,9.46,4.37,-18.28
CCOC(=O)C(=Cc1ccc(Br)cc1)C(=O)OCC,4.77,8.54,-5.6,28.34,19,-1.07
O=S1(=O)CCN(Cc2ccccn2)CC1,22.86,16.69,26.77,2.99,2.84,12.19
C1CCc2nc3c(nc2C1)CCCC3,13.53,-4.6,11.61,13.7,1.61,-2.79
CCN(c1ccccc1)c1nc(Cl)nc2c1cnn2C,9.86,12.26,4.23,13.76,2.54,-8.45
CC(=O)Oc1ccc(OC(C)=O)c2c1CC(C)=C(C)C2,4.66,-3.24,12.77,4.69,1.46,-18.35
Cc1cc2c(cc1C)NC1=C(O)C(c3cccc(O)c3)OC1=N2 (stereo not given),3.69,4.58,-10.78,28.82,3.61,-0.13
COc1cc(C2NC(=O)C(C#N)=C(Nc3cccc(C)c3)S2)ccc1O (stereo not given),16.64,5.33,14.44,11.49,1.94,-8.18
CC(C1=C(CCN(C)C)Cc2ccccc21)c1ccccn1.O=C(O)/C=C\C(=O)O (stereo not given) [DIMETHINDENE MALEATE],21.63,-11.43,16.27,18.33,1.91,-1.76
O=[N+]([O-])c1ccc(Sc2ncccn2)c([N+](=O)[O-])c1,-0.05,-11.01,5.58,8.38,12.9,-3.06
Cc1nc2c(O)cccc2cc1CO,12.47,-18.52,6.1,7.86,-0.94,-5.84
O=C1NC(=O)N2CCSC2(Cc2ccccc2)N1 (stereo not given),11.67,11.67,-4.61,17.33,4.4,-2.7
CC1=CC2(C)NC(=O)C(C)C12 (stereo not given),9.76,-10.3,6.64,6.26,-0.72,-9.55
COc1cc(S(N)(=O)=O)c(OC)cc1N,4.84,-10.8,11.54,5.18,1.19,-0.85
COc1cccc(OCC(O)CN2CCN(c3ccccc3)CC2)c1 (stereo not given),10.13,-11.48,-4.05,23.2,-2.19,-13.63
Cc1c(NC(=O)Nc2c(Cl)cccc2Cl)c(=O)n(-c2ccccc2)n1C,9.25,9.07,6.32,8.26,-0.35,-0.01
O=C1Cc2cccc(O)c(=O)c2C(=O)O1,18.22,9.21,9.09,8.59,1.02,-4.33
Cc1ccccc1OCC(O)CN1CCN(c2ccc(Cl)cc2)CC1 (stereo not given),16.79,7.24,2.66,7.5,0.11,-12.08

Structure (SMILES),Inhibition (Staphylococcus aureus) [%],Inhibition (Acinetobacter baumannii) [%],Inhibition (Escherichia coli) [%],Inhibition (Klebsiella pneumoniae) [%],Inhibition (Candida albicans) [%],Inhibition (Cryptococcus neoformans) [%]
CC(C)Oc1ccc(C(=O)O)cc1,3.26,-8.45,5.58,15.4,24.9,-0.99
Nc1nc(N)nc(-c2ccccc2-c2nc(N)nc(N)n2)n1,10.97,8.5,-2.58,13.54,6.82,-8.57
O=C1COc2c1ccc(O)c2O,0.46,-23.14,5.49,7.13,0.16,-9.43
Sc1ncc2cnccn12,-4.23,-8.79,10.26,3.96,0.86,-12.71
c1ccc(-n2nnnc2-c2cccc3ccccc23)cc1,11.74,8.55,-5.59,3.86,8.07,-9.54
Cc1ccc(/N=N/c2c(N)nn(-c3ccccc3)c2N)cc1,4.28,-1.05,11.08,11.62,9.14,-17.06
CC(C)(CO)N1CCN(C(S)=Nc2ccccc2)CC1,-0.05,2.01,-1.36,29.13,8.13,-5.08
Cl/N=C1/C=CC=C/C1=N/Cl,-18.23,-7.09,4.05,-1.59,-1.15,-1.81
CC(=O)O.COc1ccc2nccc(/C=C/c3ccnc4ccc(OC)cc34)c2c1,1.03,-11.4,10.64,6.2,5.73,-5.13
O=C(O)c1ccccc1-c1ccccc1C(=O)Nc1ccc2oc(=O)c3ccccc3c2c1,4.75,-2.77,-0.87,11.43,17.8,-3.99
Nc1ncnc2c1cnn2C1CCCCC1,-0.45,-2.92,-6.81,9,1.58,-3.99
O=c1c(O)cccc2cc(O)c(O)c(O)c12 [PURPUROGALLIN],-28.9,1.69,13.14,21.3,53.6,-25.98
CC12CCC(C1)C(C)(C)C2OC(=O)c1ccccc1C(=O)O (stereo not given),7.81,-7.81,-3.09,22.55,4.22,-18.67
CCCCn1ccnc1C,-0.22,-5.26,4.7,8.98,0.01,-3.23
O=C1C2C3C=CC(O3)C2C(=O)N1Nc1ccccc1 (stereo not given),-4,10.94,-0.67,8.39,1.05,-2.5
Nc1ccc(NC(=O)c2ccc(C(=O)Nc3ccc(N)cc3)cc2)cc1,11.02,-8.34,15.83,3.68,40.4,10.38
Cc1cccc(N2CCN(CC(O)COc3ccccc3Cl)CC2)c1 (stereo not given),6.25,7.51,7.94,12.03,-0.3,-18.69
O=C(Nc1ccc(O)c(C(=O)O)c1)Oc1ccccc1,5.63,12.9,-6.34,11.35,5.9,-2.46
OC1COC(OCc2ccccc2)C(O)C1O (stereo not given),21,-10.71,8.16,4.56,0.34,-6.82
CCCCc1c(C)nc(S)nc1O,16.17,-14.45,9.4,7.26,2.04,-3.51
Clc1nc(Cl)nc(-c2cn(-c3ccccc3)c3ccccc23)n1,19.15,12.32,3.43,3.41,-0.1,5.66
Nc1nc(=S)ss1,5.79,-17.7,2.29,13.54,3.85,-5.25
O=C1c2ccccc2C(=O)N1c1nc[nH]n1,4.45,-18.59,12.38,0.02,-0.21,-4.67
NC(=O)SCC(=O)Nc1ccccc1C(=O)O,2.18,6.48,-0.39,23.65,9.98,-3.81
CN(C)CC1C2CCC(C2)C1O (stereo not given),7.18,-12.67,8.84,23.62,0.82,-7.67

# From ChEMBL document CHEMBL4296182, “CO-ADD screening of NIH NCI Diversity Set V”
